Assay outcomes from PubChem.
HCMV antiviral: human cytomegalovirus inhibition. HFF cells, HCMV-luciferase reporter, 72 h; hits give low values. activity change, negative = inhibition, % at 57.5 µM. hit rate 4.5% among 410,000. AID 1259415; in the data active means activity change below about -60%; inconclusive means no clear call, values can overlap the other calls; inactive means above about -39%
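Steps: HFFs plated, 16 h 37C; compounds added; HCMV-luciferase added to MOI 1 PFU/cell; 72 h 37C; OneGlo reagent, 5 min room temperature; luminescence read, normalized to controls.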
FMDV inh: foot and mouth disease virus antiviral activity; FMDV antiviral cell-based qHTS; Potency, µM (highest dose often 57.9 µM), usual class: inhibitors; hit rate 1.2% among 410,000; AID 1159524; calls by dose curve; tested in HEK293T cells; further: read-out not given here; nearly all actives have a fitted effect of over 45% in size
MARV entry inh: inhibitors of Marburg virus binding or cell entry | Potency, µM (highest dose often 37.8 µM), hits mostly inhibitors | Marburg virus pseudotyped entry inhibition, cell reporter | AID 540276 | hit rate 1.8% among 300,000; calls by dose curve; tested in HEK293 cells
HCV inhibitor: blocks hepatitis C virus; Huh7.5.1 HCVcc-Cre infection, luciferase reporter, 44 h; Potency, µM (titrated, usually from 41.8 µM), hits mostly inhibitors; hit rate 3.4% among 340,000; AID 651820; active means well fitted inhibition curve with a large enough effect; inconclusive means small, poorly fitted or top-dose-only effect, or another doubt; inactive means no such curve, though single readings can be large or run the other way
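Whole-lifecycle infectious HCVcc-Cre system; cells 1,000/well, compound then virus (~0.5 moi) added 4 h after plating, 44 h culture. Luciferase read 15 sec following 15 min substrate incubation, room temp.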
Lassa entry inh: Lassa virus entry inhibition | Lassa virus pseudotype entry inhibition, cell reporter | Potency, µM (top dose mostly 37.9 µM), actives largely listed as inhibitors | hit rate 1.2% among 300,000 | AID 540256; calls by dose curve; tested in HEK293 cells; further: nearly all actives have a fitted effect of over 50% in size
Of the large screens only hits and unclear results are named; the others gave an inactive call. A selection: hits, their analogues and other compounds. The true share with any hit is near 7.9%.

CCC(CC)c1nn2c(=O)cc(COc3ccc(NC(=O)c4ccccc4C)cc3)nc2s1	HCMV antiviral inconclusive, MARV entry inh inconclusive, Lassa entry inh inconclusive (no result: HCV inhibitor)
CN(C)CCOc1ccc(C(C)(C)c2ccccc2)cc1	MARV entry inh inconclusive
CC(Sc1ccccc1)C(=O)N1CCN(S(=O)(=O)c2ccccc2)CC1 (centres undefined)	HCMV antiviral -62.7
Nc1c2c(nc3ccc(Br)cc13)N(c1ccccc1)CC2	HCV inhibitor 7.1µM (no result: FMDV inh)
O=C(NCC1CCCO1)c1cccc(Oc2ccccc2)c1 (centres undefined)	MARV entry inh inconclusive
COc1ccc(NC(=O)Cn2c(=O)n(-c3cc(C)cc(C)c3)c(=O)c3oc4ccccc4c32)cc1OC	HCMV antiviral -84 (no result: MARV entry inh, HCV inhibitor)
O=[N+]([O-])c1cc(C(F)(F)F)ccc1N1CCN(S(=O)(=O)c2ccc3ccccc3c2)CC1	HCMV antiviral -69.0, FMDV inh inconclusive, MARV entry inh 11.2µM, HCV inhibitor 6.31µM
O=C(Nc1ccc(Cl)cc1)Nc1csc([N+](=O)[O-])c1	HCMV antiviral -103.4, MARV entry inh inconclusive, HCV inhibitor inconclusive, Lassa entry inh inconclusive
O=C(CSc1nc(O)cc(=O)[nH]1)N1c2ccccc2CCc2ccccc21	HCMV antiviral inconclusive
O=C(CCSc1nc(-c2ccco2)cc(C(F)(F)F)n1)NCc1cccs1	HCV inhibitor 10µM
COc1ccc(CCNC(=S)N2CCN(S(=O)(=O)c3ccc(C)cc3)CC2)cc1	HCMV antiviral -98.0, HCV inhibitor inconclusive
Cc1cc(C(=O)OC(C(=O)Nc2cccc(C(F)(F)F)c2)c2ccccc2)c(C)o1 (centres undefined)	MARV entry inh inconclusive, HCV inhibitor inconclusive, Lassa entry inh inconclusive
CC1CCC2(CC1)NC(=O)N(CC(=O)N1c3ccccc3CC1C)C2=O (centres undefined)	HCMV antiviral -71.2
CCOc1ccc(NC(=O)CC2C(=O)N(c3ccc(OC)cc3)C(=O)N2CCC2=CCCCC2)cc1 (centres undefined)	MARV entry inh inconclusive (no result: HCV inhibitor)
Cc1ccc(CSc2nnc(SCC(=O)N/N=C/C=C/c3ccccc3[N+](=O)[O-])s2)cc1	HCMV antiviral -78.2, MARV entry inh inconclusive, Lassa entry inh inconclusive
O=[N+]([O-])c1cccc(/C=N/Nc2nc(N3CCCCC3)nc(N3CCCCC3)n2)c1	HCV inhibitor 5.6µM
CC1CN(S(=O)(=O)c2cccc(C(=O)NN3CCN(C)CC3)c2)CC(C)O1 (centres undefined)	none
COc1cc(C(C[N+](=O)[O-])c2c(N)n(C)c(=O)n(C)c2=O)ccc1O (centres undefined)	HCMV antiviral -70.7, FMDV inh 17.8µM, MARV entry inh inconclusive, HCV inhibitor inconclusive, Lassa entry inh inconclusive
O=S(=O)(Nc1ccc(Cc2ccncc2)cc1)c1ccc(Cl)cc1	HCMV antiviral -65, MARV entry inh inconclusive, HCV inhibitor 11µM, Lassa entry inh inconclusive
COC(=O)c1ccc(NC(=O)c2nc(S(=O)(=O)Cc3cccc(C)c3)ncc2Cl)cc1	HCMV antiviral -101.3, FMDV inh 28.2µM, MARV entry inh inconclusive, HCV inhibitor inconclusive, Lassa entry inh inconclusive
Cc1ccc(-n2c(C)cc(/C=N/NC(=O)c3ccncc3)c2C)cc1	HCV inhibitor inconclusive
COc1ccc(NC(=O)CC2Nc3ccccc3NC2=O)cc1 (centres undefined)	none (no result: MARV entry inh, HCV inhibitor)
COc1ccc(/C=C2\N=C(c3ccccc3Cl)NC2=O)cc1	HCMV antiviral -73, HCV inhibitor inconclusive (no result: MARV entry inh, Lassa entry inh)
COc1ccccc1-c1c(C)c(C)nc(N)c1C#N	HCMV antiviral -72
Cc1ccc(N2CC(NC(=O)c3ccc4c(c3)OCO4)CC2=O)cc1 (centres undefined)	none (no result: MARV entry inh, HCV inhibitor)
O=C(N/N=C(\CC(=O)c1cccs1)C(F)(F)F)c1ccncc1	HCMV antiviral -76, MARV entry inh inconclusive, HCV inhibitor inconclusive, Lassa entry inh inconclusive
COc1ccc(CCNC(=O)c2ccc3c(Cl)c4c(nc3c2)CCCC4)c(OC)c1	HCMV antiviral -94, FMDV inh inconclusive (no result: HCV inhibitor)
CCSc1ncc(Cl)c(C(=O)Nc2ccc(S(N)(=O)=O)cc2)n1	HCMV antiviral -85, MARV entry inh inconclusive
CCS(=O)(=O)c1ncc(Cl)c(C(=O)N2CCN(c3ccc(OC)cc3)CC2)n1	HCMV antiviral -99, FMDV inh 32µM, MARV entry inh inconclusive, Lassa entry inh inconclusive (no result: HCV inhibitor)
CCCCn1c(N)c(N(CCC(C)C)C(=O)CSc2nc3ccccc3n2C)c(=O)[nH]c1=O	HCV inhibitor 10µM
Fc1ccc(CCNc2ncnc3[nH]ncc23)cc1	HCV inhibitor inconclusive
Cc1cc(N2CCCC2)nc(-c2ccccc2O)n1	HCMV antiviral -102, HCV inhibitor 3.2µM
Cc1nc(-c2ccc(F)cc2)c(CC(=O)N2CCN(S(=O)(=O)c3cccc([N+](=O)[O-])c3)CC2)s1	FMDV inh inconclusive, HCV inhibitor inconclusive, Lassa entry inh inconclusive
